This is one part of a sample in which hits are shown more often than they occur.
Pf Dd2 inh: blocks in vitro growth of P. falciparum Dd2. 4.3% of 120,000 active. Potency, µM (doses to about 28.9 µM), for inactives: top-dose activity, negative = inhibition, actives largely listed as inhibitors. P. falciparum Dd2 growth, SYBR Green, 72 h; active means well fitted inhibition curve with a large enough effect;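 further: plate controls were DMSO vehicle for no effect and reference drug for full effect; nearly all actives have a fitted effect of over 65% in size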
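Infected erythrocytes (Dd2, 0.3% parasitemia, 2.5% hematocrit final) are added to compound in RPMI-1640/Albumax II medium, grown 72 h at 37C in low oxygen, then lysed with saponin/Triton-X containing SYBR Green and read by fluorescence.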
* marks the source's active call; other numbers are inactive results; i = inactive; [ ] = dose if it differs, or a comment. Potency means the concentration at half of the fitted maximal effect.

SMILES | Pf Dd2 inh
Cn1cccc1C(=O)N1CCCN(S(=O)(=O)c2ccccc2)CCC(=O)NCC1 | -10.7%
Cc1cc(N2CCC(NCc3nc[nH]c3C)CC2)nc(-c2ccccc2O)n1 | 10µM*
CC(NC(=O)c1cccc(Nc2nc3ccccc3n3nnnc23)c1)c1ccccc1 (stereo not given) | 5.4%
COc1ccc(/C=C/c2ccc3c(c2)C(=O)N2C[C@@H](NC(=O)CC(C)(C)CC(=O)O)C[C@H]2C(=O)N3)cc1 | 14.1µM*
O=C(Nc1cc(F)ccc1Cl)c1cc2n(n1)CC(c1ccc(Br)cc1)OC2 (stereo not given) | i
CNC(=O)[C@@H](Cc1ccccc1)N1CCC[C@H]1C(=O)N1CCCCC1 | -24.2%[44.1 µM]
O=C(NC1CC1)c1ccccc1OC1CN(Cc2cccc(F)c2)C1 | -14.0%
COCCN1C(=O)c2ccccc2C(C(=O)NCc2ccc(Cl)cc2)C12CCCCC2 (stereo not given) | i
Cn1ccc(C(=O)N2CCC(c3nnc4n3C(C(=O)NCc3ccc(F)cc3)CC4)CC2)n1 (stereo not given) | 8.0%
CCOCCn1c(=O)[nH]c2cc(C(=O)N(C)Cc3cnn(C)c3)ccc21 | -8.6%
Cc1ccccc1CSCc1ccc(C(=O)NCCc2ccccc2)o1 | 19.9%
O=c1[nH]c(C2CCCN(Cc3ccccc3C(F)(F)F)C2)nn1-c1ccccc1 (stereo not given) | i
Cc1ccc(C(CC(=O)N2CCc3ccccc3C2)c2cn(C)c3ccccc23)cc1 (stereo not given) | i
COc1ccc2[nH]c3c(c2c1)CCNC31CCN(C(=O)CN2CCCC2=O)CC1 | 25.8%
CC1(C(=O)N2CCc3ccccc3C2)CCCCC(=O)N1 (stereo not given) | -16.6%
Cc1ccc(-n2c(C3CCN(C(=O)Cc4c(F)cccc4Cl)CC3)n[nH]c2=O)cc1 | -14.8%
COc1ccc(-n2ncc(C(=O)N3CCOCC3)c2C2CCN(C(=O)OC(C)(C)C)CC2)cc1 | 41.4%
CCn1nccc1C(=O)N1CCC(N2C(=O)C3(CCCCC3)C2c2ccncc2)CC1 (stereo not given) | i
COC(=O)c1ccc(CN2C(=O)[C@@H]3C[C@@H](O)CN3C3(CN(Cc4cccc(OC(F)(F)F)c4)C3)C2=O)cc1 | -14.3%
O=C(O)CCCC(=O)N1Cc2ccccc2CC2(CCCN(CC3CCCC3)C2)C1 (stereo not given) | 10.0%
O=C(NCc1ccc2c(c1)CCN2C(=O)c1ccc(F)cc1)c1c(F)cccc1F | 7.5%
O=C(Cc1c[nH]c2ncc(-c3ccsc3)cc12)NCc1cccnc1 | i
O=C(c1ccc2c(c1)OCO2)N1CCC2(CC1)N=C(c1ccc(Br)cc1)NO2 | i
CCN(CC)Cc1cnc2c(C(=O)N3CCCC(CCCO)C3)cnn2c1 (stereo not given) | -3.1%
COc1ccc([C@H]2C[C@@H](O)[C@@H](O)[C@@H]2NCc2cnc3ccccc3c2)cc1 | i
SMILES | Pf Dd2 inh
CC1=C[C@@H](CN)[C@H](C(C)C)C[C@H]1Cc1nc2ccc(Cl)cc2[nH]1 | 11.2µM*
Cc1ccc(-c2cc3c(ccn3C(C)C)c(C(=O)NCc3c(C)cc(C)[nH]c3=O)n2)cn1 | 7.08µM*
COCC1CN(C(C)=O)CC12CCN(Cc1c[nH]c3ccccc13)CC2 (stereo not given) | -6.2%
CCc1noc(-c2cccn3c(CNC(=O)c4ccc(F)c(F)c4)nnc23)n1 | -3.9%
CN(Cc1ccc(-c2ccccc2)cc1)Cc1ccnn1C | -17.4%[44.1 µM]
O=C(Nc1ccccc1)N1CC(Oc2cccc(-c3nc(-c4ccccc4)no3)c2)C1 | 21.6%[5.79 µM]
Cc1ccc(C2c3c(-c4ccccc4O)n[nH]c3C(=O)N2CCc2ccccc2)cc1 (stereo not given) | 10µM*
Cc1ccc(-c2nc3cccnc3s2)cc1NC(=O)C(C)C | -21.1%
COC(=O)c1ccc(Cn2nnc3c(=O)[nH]c(C4CCCN(S(=O)(=O)c5ccccc5)C4)nc32)cc1 (stereo not given) | -21.6%
COc1ccc(NC(=O)[C@@H]2C[C@H](c3ccc(F)cc3)N(Cc3csc(C)n3)C2)cn1 | -20.8%[44.1 µM]
CCOc1ccc(NC(=O)Cn2cc(C(=O)c3ccc(F)cc3)c(=O)c3cc4c(cc32)OCCO4)cc1 | 9.5%
COCCCN1CC2(CCN(C(=O)CCn3cc(C)cn3)CC2)CC1=O | -12.4%
CNC(=O)C1(N2CCC[C@H]2C(=O)N(C)CCN(C)C)CCOCC1 | 22.2%[44.1 µM]
COc1ccc(CNc2cc3c(cn2)CN(Cc2ccccc2)CCN3)cc1OC | -15.4%[44.1 µM]
CCN(CC)CCNC(=O)c1c(OCCOC)cc(=O)n2c1CCOCC2 | -3.4%
O=C(c1ccoc1)N1CCC(N2C(=O)C3(CCCCC3)C2c2ccncc2)CC1 (stereo not given) | -16.5%
COc1nc2c(cc1CNC(=O)C1CC(=O)N(C)C1)C(=O)N(C1CCCC1)C2 (stereo not given) | 6.0%
COC[C@@H]1CN(C(=O)Cn2ccc(C)n2)C[C@H]1c1ccccn1 | 8.7%
COC(=O)c1cccc(NC(=O)c2cnc(-c3ccc(F)cc3)nc2-c2ccncc2)c1 | -27.6%
COc1ccccc1NC(=O)c1c(NC(=O)c2cccs2)sc2c1CCC(C(C)(C)C)C2 (stereo not given) | 7.5%
O=C(CCC1CCCN(S(=O)(=O)c2ccccc2)C1)NC1CCS(=O)(=O)C1 (stereo not given) | 1.6%
COc1ccccc1N1CCN(C(=O)c2cnn(-c3cccc(Cl)c3)c2C2CCN(C(=O)OC(C)(C)C)CC2)CC1 | 7.94µM*
COc1ccccc1OCC(=O)NCC1CCCN(Cc2ccc(C)c(C)c2)C1 (stereo not given) | -7.1%
CC(C)(C)OC(=O)N1CCC(NC(=O)c2nc(-c3ccccc3)c3ccccn23)CC1 | -7.7%
Cc1ccc(Cn2cnc3nc4c(cc3c2=O)CCCC4)cc1 | -23.8%
SMILES | Pf Dd2 inh
O=C(NC[C@H]1Cn2cc(-c3ccccc3)nc2CO1)c1ccc2c(c1)OCO2 | i
Cc1cccc([C@H]2C[C@@H](O)[C@@H](O)[C@@H]2NC(=O)C2CCOCC2)c1 | 23.8%[44.1 µM]
CC(C)NC(=O)N1CCC(c2nc(C3CCOCC3)no2)CC1 | -0.7%
CCOc1ccc(-c2csc3ncnc(Nc4cccc(O)c4)c23)cc1 | 10µM*
C=CCNC(=O)O[C@@H]1CC(C(=O)N[C@@H](Cc2ccc(OC)cc2)C(N)=O)=C[C@@H](NC(=O)c2ccc(OC)cc2)[C@H]1O | -2.3%
CNC(=O)c1ccc2c(c1)OCCN(c1cccc(OC(F)(F)F)c1)C2 | 11.2µM*
CCCCNC(=O)Cc1csc2nc(C)c(-c3cc(C)n(-c4ccc(C)cc4)n3)c(=O)n12 | -7.7%
CC(C)=CCC1(CO)CCCN(Cc2[nH]c3ccc(F)cc3c2C)C1 (stereo not given) | 2.24µM*
CCN(CCS(=O)(=O)c1ccc(C)cc1)C(=O)c1csc(C(C)=O)c1 | 20.6%
COc1ccccc1-c1cc2c(nc1OC)nc(CC1CC1)n2C | 12.6µM*
COc1ccccc1NC(=O)c1c(NC(=O)c2ccco2)sc2c1CCC(C(C)(C)C)C2 (stereo not given) | -2.2%
Cc1cccc(N2CCN(c3nc4ccccc4c4nnc(C)n34)CC2)c1C | 0.891µM*
CCCc1nc(NCc2ccc(-c3noc(C)n3)cc2)c2cnn(C)c2n1 | -26.3%
CCOC(=O)c1ccc(N2C(=O)c3n[nH]c(-c4cccs4)c3C2c2ccc(CC)cc2)cc1 (stereo not given) | 10µM*
Cc1ccc(NC(=O)CCn2ccn3nc4c(c3c2=O)CCCC4)cc1C | i
O=C(Cc1cccs1)N1CCC(Oc2ncccc2C(=O)N2CCCCC2)C1 (stereo not given) | i
Fc1ccc(Nc2cc3c(cn2)CN(Cc2ccncc2)CCN3)cc1Cl | 7.08µM*
CCNC(=O)CN1CCCC(CNC(=O)c2cccc(C(F)(F)F)c2)C1 (stereo not given) | -19.1%
C=CCN(Cc1ccccc1OC)C(=O)c1cnc2ccccn12 | -15.7%
Cc1oc2c(c1C(=O)NCCN(C)C)CN(C(=O)c1ccncc1)CC2 | -9.4%
O=C(Nc1cc(-c2nc3cc(Cl)ccc3o2)ccc1Cl)c1cc([N+](=O)[O-])ccc1N1CCOCC1 | 6.2%
COCCN1C(=O)c2ccccc2C(C(=O)Nc2nc3c(s2)CCC3)C12CCCC2 (stereo not given) | 12.6µM*
